# Data: paper PMC4336329 (PLoS ONE, 2015)
# In all, about 310,000 compounds went through this assay and about 14,000 (4.5%) showed an effect of 50% or more. Effects have a minus sign here. For the sample, strong results were picked, then their nearest neighbours and some compounds at random.
# Biological target: human ether-à-go-go-related gene (hERG) potassium channel (human, UniProt Q12809)
# Assay: primary screen, population patch clamp on CHO cells stably expressing hERG; higher = less effect of the substance
# 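Note: peak tail current of the secondary pulse compared with the same well before compound.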
# Sequence of human ether-à-go-go-related gene (hERG) potassium channel (Q12809 whole entry, looked up): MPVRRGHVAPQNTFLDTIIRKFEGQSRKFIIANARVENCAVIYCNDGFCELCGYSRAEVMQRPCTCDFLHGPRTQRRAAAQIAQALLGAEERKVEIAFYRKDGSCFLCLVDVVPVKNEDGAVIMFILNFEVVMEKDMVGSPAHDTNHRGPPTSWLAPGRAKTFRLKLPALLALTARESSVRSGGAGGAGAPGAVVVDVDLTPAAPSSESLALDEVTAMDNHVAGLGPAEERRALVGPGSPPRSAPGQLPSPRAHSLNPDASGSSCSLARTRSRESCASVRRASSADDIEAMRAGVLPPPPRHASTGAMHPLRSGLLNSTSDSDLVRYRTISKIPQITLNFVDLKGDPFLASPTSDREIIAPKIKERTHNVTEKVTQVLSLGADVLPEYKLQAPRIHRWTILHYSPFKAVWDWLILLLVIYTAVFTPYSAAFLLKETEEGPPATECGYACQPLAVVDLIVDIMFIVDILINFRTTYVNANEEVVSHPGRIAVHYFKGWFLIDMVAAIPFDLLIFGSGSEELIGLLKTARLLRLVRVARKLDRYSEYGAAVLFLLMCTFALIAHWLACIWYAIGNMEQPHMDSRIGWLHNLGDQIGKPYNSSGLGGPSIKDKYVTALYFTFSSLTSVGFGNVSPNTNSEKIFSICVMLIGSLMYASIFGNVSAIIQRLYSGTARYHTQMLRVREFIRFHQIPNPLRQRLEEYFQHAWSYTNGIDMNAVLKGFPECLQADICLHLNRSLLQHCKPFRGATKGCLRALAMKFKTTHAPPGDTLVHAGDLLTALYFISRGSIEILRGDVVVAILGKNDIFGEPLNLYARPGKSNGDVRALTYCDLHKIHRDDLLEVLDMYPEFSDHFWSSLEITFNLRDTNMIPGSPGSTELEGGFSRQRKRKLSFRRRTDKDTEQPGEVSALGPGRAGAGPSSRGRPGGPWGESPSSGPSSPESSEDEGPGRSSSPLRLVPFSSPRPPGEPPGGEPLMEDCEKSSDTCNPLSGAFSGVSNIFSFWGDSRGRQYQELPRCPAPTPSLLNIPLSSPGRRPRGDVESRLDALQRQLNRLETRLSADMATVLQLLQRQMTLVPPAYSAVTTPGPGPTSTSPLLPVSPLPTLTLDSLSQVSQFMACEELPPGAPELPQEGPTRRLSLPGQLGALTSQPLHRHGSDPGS
row,Compound,"hERG current change (%, negative = inhibition) at 10uM [%]"
1,COC(=O)c1cc2sccc2n1CC(=O)Nc1ccc(OC)c(OC)c1OC,-1.08
2,CCC(NC(=O)c1ccc([N+](=O)[O-])cc1[N+](=O)[O-])c1ccccc1 (stereo not drawn),-56
3,Cc1cc(N2CCN(C)CC2)nc2ccc(NC(=S)NCCN3CCc4ccccc4C3)cc12,-23.7
4,CCOC(=O)c1sc2nc(SCC#N)n(CCCN3CCCC3=O)c(=O)c2c1C,-62.9
5,COc1ccc(C(=O)N/C(=C\c2ccccc2)C(=O)NCc2cccnc2)cc1,-70.8
6,CN(C)C1=NCCN1CCC1CCCC1,1.87
7,Cc1ccc(C2=NN3C(C(=O)c4ccccc4)Oc4ccccc4C3C2)cc1 (stereo not drawn),0.487
8,FC(F)(F)c1cccc(OCCN2CCN(Cc3ccccc3)CC2)c1.O=C(O)C(=O)O,-40.8
9,Cc1cc(=O)n(C)c(=O)n1CCCNc1ccccc1.O=C(O)C(=O)O,-4.01
10,CCc1ccc(-c2cc(C(=O)NCc3ccco3)c3ccccc3n2)s1,-9.4
11,O=C(CCCn1c(=O)c2ccccc2n(Cc2ccccc2)c1=O)NCc1ccco1,-7.47
12,CCOC(=O)N1CCc2c(sc3[nH]c(=S)[nH]c(=S)c23)C1,13.4
13,CCN(CC)C(=O)/C(=C\c1ccc(Br)cc1)NC(=O)c1ccccc1OC,-27.3
14,Cc1cc(C(=O)CSc2nnc(-c3ccc(Cl)cc3)n2C)c(C)n1CC1CCCO1 (stereo not drawn),8.08
15,Cc1cc(C)nc(/N=C(\N)Nc2ccc(S(N)(=O)=O)cc2)n1,14.9
16,CCc1cc2c(SCC(=O)NC3CCS(=O)(=O)C3)ncnc2s1 (stereo not drawn),-1.87
17,O=C(Cn1c(SCC(=O)N2CCCc3ccccc32)nc2ccccc21)N1CCCC1,-13.2
18,COc1ccc(S(=O)(=O)N2CCC(C(=O)c3ccc4c(c3)OCCO4)CC2)cc1,-6.76
19,CCN(CC)C(=O)COc1cc(C)c(Cl)c(C)c1,-5.91
20,CS(=O)(=O)c1ccc(Cl)c(NC(=O)COC(=O)c2cccc(S(=O)(=O)N3CCCCC3)c2)c1,-30.9
21,Cn1cc(C=C2C(=O)OC3(CCCCC3)OC2=O)c2ccccc21,9.19

row,Compound,"hERG current change (%, negative = inhibition) at 10uM [%]"
1,CC(=O)NCCC(=O)N1CCc2c([nH]c3ccccc23)C1c1cccc(Cl)c1 (stereo not drawn),-24.2
2,CCN(CC)CCCN(C(=O)c1cccs1)c1nc(-c2ccc(OC)cc2)cs1,-83.3
3,CCOC(CCn1c(SCc2ccc([N+](=O)[O-])cc2)nc2ccccc2c1=O)OCC,-39
4,CCCNC(=S)N1CCC(C(=O)c2ccc(F)cc2)CC1,-8.84
5,CCN(CC)c1nc2c(c(=O)[nH]c(=O)n2C)n1CCCc1ccccc1,-45.3
6,C1CCC(NC2=NCCC2)CC1.Cl,-1.01
7,NC(=O)CC1NC(=O)c2cc([N+](=O)[O-])cc(I)c2OCCC(C(N)=O)NC(=O)[C@@H]2CCCN2C1=O (stereo partly drawn),6.79
8,Cc1oc(-c2ccccc2F)nc1CS(=O)(=O)CC(=O)NCc1ccccc1Cl,-17.9
9,Cc1cc(C)c(NC(=S)N(CCCN2CCN(C)CC2)Cc2cccs2)c(C)c1,-43.9
10,CC[C@H]1CC2CN3CCc4c([nH]c5ccccc45)C(C(=O)OC)(C2)C13.Cl (stereo partly drawn),-2.97
11,Cc1c(NC(=O)COC(=O)C23CC4CC(CC(O)(C4)C2)C3)c(=O)n(-c2ccccc2)n1C,10.1
12,N#Cc1ccc(C23CC4(C2)[C@H](CN(Cc2ccc(-c5ccccc5)cc2)[C@@H]4c2ccccc2)C3c2ccc(C(F)(F)F)cc2)cc1 (stereo partly drawn),6.84
13,CC(C)N(Cc1nnc(-c2ccc(Cl)cc2)o1)C(=O)C1=COCCO1,-19.9
14,CCN(CC(=O)NCc1cccs1)C(=O)COc1ccc(C(N)=O)cc1,6.69
15,Cc1ccc2c(c1)nc(NCCCO)n2C,-3.54
16,O=C(Nc1ccccc1)C1CCN(C(=O)c2ccccc2)CC1,4.62
17,Cc1cc(C(=O)N/N=C2\CCCC(C)C2)n[nH]1 (stereo not drawn),11
18,CC(C)N1CCN(Cc2ccc3c(c2)Cc2ccccc2-3)CC1CCO (stereo not drawn),-52.4
19,O=C(O)C1C2C=CC(C2)C1C(=O)N1CCN(C/C=C/c2ccccc2)CC1 (stereo not drawn),17.1
20,CCOC(=O)N1CCN(Cc2nc3c(c(=O)n(C)c(=O)n3C)n2Cc2ccc(F)cc2)CC1,-36.2
21,C=CCNC(=O)C1CCN(c2cnccn2)CC1,27.8

row,Compound,"hERG current change (%, negative = inhibition) at 10uM [%]"
1,Cc1nnc(SCC(=O)N2CCCC2)n(N)c1=O,14.1
2,O=C(NCCCn1ccnc1)/C(=C\c1ccccc1Cl)NC(=O)c1ccccc1,-41.2
3,Cl.OCCN1CCN(CC(O)COCCOc2ccc(Br)cc2)CC1 (stereo not drawn),-20.2
4,Cc1n[nH]c(C)c1S(=O)(=O)N1CCC(C(=O)N2CCn3c2nc2ccccc23)CC1,-3.79
5,CC(C)(CN1CCC(Cc2ccccc2)CC1)NS(=O)(=O)c1ccccc1.O=C(O)C(=O)O,-60.8
6,CC(=O)c1c(C)[nH]c(C(=O)Nc2cc(S(=O)(=O)N3CCCCC3)ccc2C)c1C,2.24
7,CCOC(=O)c1c(NC(=O)C2COc3ccccc3O2)sc2c1CCN(Cc1ccccc1)C2.Cl (stereo not drawn),0.603
8,COc1ccc(CC(=O)Nc2c3c(nn2-c2cccc(C)c2C)CS(=O)(=O)C3)cc1,-24.5
9,COCc1cc(C)nc2sc(C(=O)Nc3ccc(OC)cc3)c(N)c12,12.5
10,CC(C)CCNc1nc(N2CCCC2)c2c(c1C#N)CCN(C)C2,-58.5
11,CN(C)c1cc(-c2ccc(Cl)cc2Cl)oc(=O)c1Cl,0.166
12,Cn1c(Cl)nc2c1c(=O)n(Cc1cccc(Br)c1)c(=O)n2C,-35.3
13,CN1CC(C(=O)c2cccc(C(F)(F)F)c2)C(c2ccc(Cl)cc2)C1 (stereo not drawn),-20
14,CN(C)CCCN=Cc1c(O)n(Cc2ccccc2)c(=O)c2ccccc12,-64.5
15,O=C(/C=C/c1cccc([N+](=O)[O-])c1)N1CCN(S(=O)(=O)c2cccs2)CC1,-62.2
16,Cc1c(C(=O)N/N=C/c2ccccn2)nnn1-c1nonc1N,-15.6
17,CCOc1ccccc1CN1CCN(Cc2csc(C(C)=O)c2)CC1CCO (stereo not drawn),-44.5
18,OCCC1CN(Cc2ccon2)CCN1CCc1ccccc1 (stereo not drawn),-19.2
19,CCc1ccc2c(CN3CCN(Cc4ccccc4)CC3)cc(=O)oc2c1,-79.7
20,O=C(Cc1ccccc1)Nc1ccccc1N1CCN(c2ccccc2)CC1,11.9
21,CCN(CC)CCn1c(NCc2ccccn2)nc2ccccc21.Cl,-34.4

row,Compound,"hERG current change (%, negative = inhibition) at 10uM [%]"
1,O=C1CC(c2ccco2)CC(O)=C1C=NCCN1CCN(C(=S)Nc2ccccc2)CC1 (stereo not drawn),-54.1
2,CCC(C)NS(=O)(=O)c1ccc(F)c(C(=O)Nc2c(F)cc(F)cc2Br)c1 (stereo not drawn),-60.8
3,O=S(=O)(Nc1nc2ccccc2nc1NCc1ccco1)c1cccs1,4.13
4,CNC(=O)CC1C(=O)N(c2ccc(F)cc2)C(=S)N1NC(=O)c1ccc(Br)cc1 (stereo not drawn),2.82
5,CC(C)CN(C(=O)COc1ccc(Br)cc1C=O)C1CCS(=O)(=O)C1 (stereo not drawn),-25.4
6,CCc1c(C)[nH]c2nc3ccccc3n2c1=O,4.86
7,CC(C)N(CCn1cnc2c([nH]c3ccccc32)c1=O)C(C)C,-68.1
8,CCOc1ccc(OCc2cccc(C(=O)N(CC)CC)c2)cc1,-67.6
9,Cc1ccc(OCCOc2cccc3ccc(C)nc23)c([N+](=O)[O-])c1.O=C(O)C(=O)O,-10.7
10,Clc1ccc(OCCOCCOc2cccc3cccnc23)c(Br)c1,0.0859
11,Cc1cccc(CNC(=O)c2ccc3c(c2)N(C)CCS3)c1,-59.4
12,N#Cc1ccc(C2=CC(=O)C[C@H](c3ccc(Cl)cc3)C2)cc1,-71.9
13,COc1ccc(/C=C/C2=NC(=C\N(C)C)/C(=O)O2)cc1,-37.6
14,O=C(O)c1ccccc1C(=O)NCCCn1ccnc1,18.4
15,COc1ccccc1NS(=O)(=O)c1ccc(NC(=O)c2nc3nc(C)cc(C(F)F)n3n2)cc1,-13.8
16,Cc1ccc(C(=O)NCc2ccc(Cl)cc2)cc1S(=O)(=O)N1CCCCC1,-0.995
17,COC(=O)C(NC(=O)c1ccccc1)=C(C)C,0.816
18,O=C(NC1CCCCC1)C(c1ccc(F)cc1)N(CCN1CCOCC1)C(=O)c1ccc(-c2ccccc2)[nH]1 (stereo not drawn),24.4
19,CCc1ccc2nc(N(CCN(C)C)C(=O)c3ccc4ncsc4c3)sc2c1.Cl,-60.6
20,COCCN(CC(=O)NCc1ccc(OC)cc1)C(=O)CCC(=O)Nc1nccs1,-8.1
21,CCOC(=O)CNC(=O)c1sc2ncnc(N3CCc4ccccc4C3)c2c1C,-36.6
